CIT2-GFP yeast: yeast TOR pathway CIT2-GFP modulation; S. cerevisiae CIT2-GFP strain, flow cytometry, 3 h; 100 means same as DMSO wells; GFP response vs DMSO, % at 10 µM; 320,000 tested, 0.065% active; AID 2029;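 active = GFP response relative to DMSO above a set limit, near the screen mean plus 3 SD, cut at about 150% in these data; inconclusive = Fewer than 70 cells measured for a yeast strain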;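 also: ratio of well median GFP fluorescence to mean of DMSO wells on the plate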
AGP1 TOR yeast: yeast TOR pathway AGP1-GFP modulation | S. cerevisiae AGP1-GFP multiplex flow cytometry, 3 h; GFP as percent of DMSO wells | GFP response vs DMSO, % at 10 µM | 320,000 tested, 0.02% active | AID 2066;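 active = GFP response relative to DMSO above a set limit, near screen average plus 3 SD, cut at about 150% in these data; inconclusive = fewer than 70 cells counted for the yeast strain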;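 also: median GFP channel fluorescence of the gated AGP1 strain per well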
RPL19A TOR yeast: yeast TOR pathway RPL19A-GFP modulation; S. cerevisiae RPL19A-GFP strain, flow cytometry, 3 h; hits give low values; percent response vs DMSO, % at 10 µM; 330,000 tested, 0.3% active; AID 2025;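 active = percent response vs DMSO below 50%; inconclusive = fewer than 70 events counted for the yeast strain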;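 also: median channel GFP fluorescence of the barcoded RPL19A-GFP strain; ratio of sample median GFP to plate DMSO average so 100% = DMSO; lower means less RPL19A-GFP as with rapamycin TOR inhibition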
LAP4 TOR yeast: yeast TOR pathway LAP4-GFP modulation; S. cerevisiae LAP4-GFP multiplex, flow cytometry GFP, 3 h; median GFP as percent of DMSO wells; GFP response vs DMSO, % at 10 µM; 320,000 tested, 0.34% active;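 active = GFP response vs DMSO above a set limit, about the screen mean plus 3 SD, cut at about 150% in these data; inconclusive = under 70 cell events counted for the yeast strain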
MEP2-GFP yeast: yeast TOR pathway MEP2-GFP modulation | S. cerevisiae MEP2-GFP strain, flow cytometry GFP, 3 h; 100% = DMSO control level | GFP response vs DMSO, % at 10 µM | 330,000 tested, 0.51% active | AID 2016;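 active = GFP response versus DMSO above a set limit, roughly screen mean plus 3 SD, cut at about 180% in these data; inconclusive = fewer than 70 cells counted for a yeast strain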;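 also: median GFP fluorescence of the barcode-gated MEP2-GFP cells per well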
Efflux pump mplx: blocks antifungal efflux pumps in multiplex yeast assay. S. cerevisiae Candida pump triplex, Nile Red efflux. inhibition, % at 10 µM. 330,000 tested, 0.44% active;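 active = plate passing quality check with inhibition over a set limit, or well fluorescence over plate mean plus 4 SD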;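 also: Nile Red retained in pooled yeast measured as flow cytometry median fluorescence; 0% = buffer negative control and 100% = Enniatin B positive control; higher means more Nile Red kept so more efflux inhibition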
An asterisk follows results filed as active; u = inconclusive; x = not tested or not shown; [ ] = remark or other dose. This is a sample that favours compounds with a hit; in the whole collection about 1.3% have one here.

SMILES | CIT2-GFP yeast | AGP1 TOR yeast | RPL19A TOR yeast | LAP4 TOR yeast | MEP2-GFP yeast | Efflux pump mplx
N#C/C(=C(/O)C(Cl)c1ccccc1)c1nc2ccccc2s1 (configuration not stated) | 84 | 89 | 94 | 99 | 86 | 0
Cn1nnnc1N=N/C(=N/Nc1ccccc1)c1ccccc1 | 86 | 98 | 96 | 150* | 95 | 0
O=C(CSc1ncnc2scc(-c3ccccc3)c12)N1CCN(Cc2ccc3c(c2)OCO3)CC1 | u | u | 30*[may fluoresce violet] | 57 | 198*[may fluoresce violet] | 0
COc1ccc2nc(/C=N/NC(=O)CCCCCNC(=O)OC(C)(C)C)ccc2c1 | u | u | 62 | 108 | 204*[may fluoresce violet] | 0
C=CCc1ccccc1OCC(=O)NNC(=S)NCc1ccccc1 | 91 | 98 | 97 | 90 | 93 | 0
Nc1ncnc2c1CCC2 | u | 28 | 60 | 102 | 213*[may fluoresce violet] | 0
Cc1cc(N2C(=O)C(O)=C(C(=O)c3ccco3)C2c2ccccc2F)no1 (configuration not stated) | 98 | 98 | 102 | 103 | 98 | 0
Cn1c(Cc2ccccc2)nnc1SCC(=O)Nc1ccc2c(c1)OCCO2 | 100 | 94 | 94 | 94 | 95 | 0
CCCc1c(C)c2c(C)[nH]nc2oc1=O | 86 | x | 87 | 92 | 98 | 0
NC(=O)CSc1nnc(-c2ccccc2)c(-c2ccccc2)n1 | 97 | 96 | 103 | 95 | 110 | 0
CCOC(=O)c1c(N)c(C#N)c2n1CCCC2 | 107 | 110 | 103 | 104 | 101 | 0
Cc1ccc(S(=O)(=O)N(CC(=O)Nc2cccnc2)c2ccccc2C)cc1 | 93 | 14 | 72 | 86 | 188* | 0
Cc1nnc(N2CCCC(C(=O)NCc3ccc(OC(C)C)cc3)C2)c2nn(-c3ccccc3)c(C)c12 (configuration not stated) | u | u | 48*[may fluoresce violet] | 62 | 253*[may fluoresce violet] | 0
Cc1ccsc1C(=O)N(Cc1nnc(-c2ccccc2Cl)o1)C1CC1 | 79 | 96 | 84 | 164* | 98 | 0
CC(=O)c1sc(-c2ccc(F)cc2F)nc1C | 94 | 94 | 97 | 101 | 102 | 0
Cc1cc(C)c2c(N=NN3CCCCC3)[nH]nc2n1 | 169* | 117 | 98 | 110 | 109 | 0
O=C(Cc1ccc(O)cc1)NC1CCCCCC1 | u | u | 42*[may fluoresce violet] | u | u | 0
CCCCn1c(SCC(=O)Nc2sc3c(c2C(N)=O)CCC3)nnc1-c1ccccc1 | u | u | 16*[may fluoresce violet] | 79 | 252*[may fluoresce violet] | 0
O=C(NCCCSc1ccccc1)c1cc(Cl)ccc1O | 108 | 82 | 110 | 162* | 114 | 0
CC(C)CC(=O)Nc1ccc(C(=O)CN2CCN(c3ccc(O)cc3)CC2)cc1 | u | u | 26*[may fluoresce violet] | 58 | 237*[may fluoresce violet] | 0
COc1cc2c(cc1OC)C(C(=O)NC(C)c1ccccc1)CC(=O)N2 (configuration not stated) | 100 | 98 | 102 | 93 | 100 | 0
COc1ccc(C2=CC3=C(Br)C(=O)C(C)(OC(=O)C4CCCC4)C(=O)C3=CO2)cc1 (configuration not stated) | u | 11 | 39*[may fluoresce violet] | 128 | 138 | 0
Nc1ccc2oc(=O)c3ccccc3c2c1 | u | u | 34*[may fluoresce violet] | 71 | 231*[may fluoresce violet] | 0
O=C(Cn1c(C(=O)OCCO)cc2ccccc21)c1ccccc1 | 103 | 100 | 104 | 96 | 107 | 0
COc1cc([N+](=O)[O-])cc(/C=N/NC(=O)Cn2nc(C)cc2C)c1O | 101 | 104 | 105 | 102 | 103 | 0
CCOC(=O)c1sc(-c2cccc(C(F)(F)F)c2)nc1O | 94 | 94 | 92 | 112 | 93 | 0

High-throughput results: PubChem, NMMLSC
